A number with no mark means an inactive call. Calls of active or inactive are those of the source.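 The calls were made as follows: active = inhibition at or above 50% relative to wild type and mutant plate controls; inactive = inhibition below 50%.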
Assay: loss of swimming-algae plug formation – whole organism, Chlamydomonas reinhardtii, WT vs cilia-less mutant, absorbance, 96-well, primary screen (AID 463189);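 also: 0% = wild type cc124 cells in DMSO and 100% = ciliumless bld1 mutant cells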
Conditions: Chlamydomonas reinhardtii gravitaxis, OD600 absorbance, 2 days; at 10 µM; stronger effect = higher value
In the case of `CCCCCCCCCCCCCCCCCCNC(=O)OCC(COP(=O)([O-])OCC[n+]1ccsc1)OC` (configuration not stated), the inhibition is reported as 7%. `NC(=O)c1ncn([C@@H]2O[C@H](CO)[C@@H](O)[C@H]2O)n1` showed an inhibition of 8.25%. `C[C@@](Cc1ccc(O)c(O)c1)(NN)C(=O)O` showed an inhibition of -8.89%. With `CN1CCN(C2Cc3ccccc3Sc3ccc(Cl)cc32)CC1` (configuration not stated) the inhibition was 30.5%. `COc1ccccc1N1CCN(CCCCN2C(=O)c3ccccc3C2=O)CC1` gave an inhibition of 1.35%. With `CC1(C)CCC2=C(O1)c1ccccc1C(=O)C2=O` the inhibition was 153% (active). Molecule `CCCCCCC/C=C\CCCCCCCCC(=O)O` has an inhibition of 9.07%. `O=Nc1c(-c2c(O)[nH]c3ccccc23)[nH]c2ccccc12` showed an inhibition of 1.78%. Work on `CC(=O)O[C@H]1CC2(C)[C@@H](C[C@@H](O)[C@H]3[C@@]4(C)CC[C@@H](O)[C@@H](C)[C@@H]4CC[C@@]32C)C1=C(CCC=C(C)C)C(=O)O` (some centres not stated) yielded an inhibition of 1.57%. `OC[C@H]1O[C@@H](n2cnc3c(NC4CCCC4)ncnc32)C(O)[C@H]1O` (some centres not stated) gave an inhibition of 2.66%. `C[C@]12CC[C@@H]3c4ccc(O)cc4CC[C@H]3[C@@H]1CC[C@@H]2O` gave an inhibition of 5.14%. Work on `CCCCS(=N)(=O)CCC(N)C(=O)O` (configuration not stated) yielded an inhibition of -0.023%. Molecule `O=NN(CCCl)C(=O)NCCCl` has an inhibition of 6.33%. Work on `NC(Cc1cccc(-c2ccccc2CP(=O)(O)O)c1)C(=O)O` (configuration not stated) yielded an inhibition of -2%. `O=C1NCN(c2ccccc2)C12CCN(CCCC(c1ccc(F)cc1)c1ccc(F)cc1)CC2` showed an inhibition of -2.36%. For `CNC(=O)[C@H]1O[C@@H](n2cnc3c(NCc4ccc(N)cc4)ncnc32)C(O)[C@H]1O` (some centres not stated), the inhibition was -1.61%. In the case of `O=c1cc(-c2ccc(O)cc2)oc2cc(O)cc(O)c12`, the inhibition is reported as 14.8%. For `CCCCCCCCCCCCCCCCCCOC[C@H](COP(=O)([O-])OCC[N+](C)(C)C)OC`, the inhibition was -2.43%. `COc1[nH]c2ccc(F)cc2c1C(=O)OCC1CCN(CCNS(C)(=O)=O)CC1` showed an inhibition of -12.7%. `CC(=O)NCCc1c[nH]c2ccc(O)cc12` showed an inhibition of -4.58%. `Cc1ccc(C(=O)O[C@H](C(=O)O)[C@H](OC(=O)c2ccc(C)cc2)C(=O)O)cc1` (tested in a mixture with another compound) gave an inhibition of 5.96%. In the case of `CCCCCCCCCCCCCCCCCC(=O)OC(CC(=O)O)C[N+](C)(C)C` (configuration not stated), the inhibition is reported as 6.23%.

Reference: PubChem BioAssay
